RORgamma inh – blocks mouse ROR gamma transcriptional activity; P51450; Drosophila S2 Gal4-RORgamma UAS-luciferase reporter, 20 h; Potency, µM (doses to about 53.6 µM), for inactives: at the highest dose activity change, negative = inhibition, most hits filed as inhibitors; actives 5.4% (n = 310,000); AID 2551; further: nearly all actives have a fitted effect of over 60% in size
Target sequence (P51450 whole entry, looked up, the tested form may be a part): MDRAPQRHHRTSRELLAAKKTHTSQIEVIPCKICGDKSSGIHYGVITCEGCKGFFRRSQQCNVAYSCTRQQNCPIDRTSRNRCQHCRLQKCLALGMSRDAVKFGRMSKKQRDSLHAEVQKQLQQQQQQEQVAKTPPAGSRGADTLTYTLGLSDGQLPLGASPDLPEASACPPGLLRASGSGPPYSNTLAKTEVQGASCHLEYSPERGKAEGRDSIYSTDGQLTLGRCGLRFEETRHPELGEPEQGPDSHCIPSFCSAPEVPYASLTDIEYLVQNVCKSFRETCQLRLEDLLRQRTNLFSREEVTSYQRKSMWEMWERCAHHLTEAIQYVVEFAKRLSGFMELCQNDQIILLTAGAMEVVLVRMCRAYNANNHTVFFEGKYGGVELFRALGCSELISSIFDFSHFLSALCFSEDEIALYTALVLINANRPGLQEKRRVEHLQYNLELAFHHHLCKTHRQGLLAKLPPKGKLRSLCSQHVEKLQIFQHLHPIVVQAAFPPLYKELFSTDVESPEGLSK
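Drosophila Schneider cells stably carrying a metallothionein-driven Gal4 DBD–ROR gamma fusion and a UAS-Photinus luciferase reporter were exposed to compound for 1 hr, then induced with copper sulfate (700 uM final) for 20 hr at ambient temperature before luminescence reading.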
Gal4-VP16 FLuc – counter-screen for ROR gamma inhibitors: Gal4-VP16 reporter; Drosophila S2 Gal4-VP16 UAS-luciferase, luminescence, 20 h; Potency, µM (highest dose often 53.6 µM), for inactives: at the highest dose activity, negative = inhibition, usual class: inhibitors; actives 3.5% (n = 310,000); AID 2546;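 further: Gal4-VP16 expression switched on by copper sulfate through the metallothionein promoter; nearly all actives have a fitted effect of over 50% in size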
B2AR arrestin – beta2AR (human) beta-arrestin recruitment activity; actives 0.02% (n = 330,000); beta-arrestin recruitment to beta2AR, cell-based reporter; P07550; AID 492947; Potency, µM (titrated, usually from 46.1 µM), for inactives: at the highest dose activation, hits mostly activators;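 further: 0% = DMSO controls and full agonism = EC100 isoproterenol or metaproterenol; nearly all actives have a fitted effect of over 65% in size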
NPSR antag – neuropeptide S receptor (human) antagonism, cAMP | Q6W5P4 | CHO-NPSR cells, cAMP TR-FRET, antagonist mode | Potency, µM (doses to about 38.3 µM), for inactives: top-dose activity change, negative = inhibition, hits mostly inhibitors | actives 1% (n = 220,000) | AID 1461; further: nearly all actives have a fitted effect of over 50% in size
* = called active by the depositor; ? = inconclusive; . = no result shown; [ ] = remark or other dose. Most compounds without a hit are left out; they make up all but 5.7% or so of the library. The call rests on the fitted dose curve; in most records, active means well fitted curve in the direction sought with a large enough effect; inconclusive means small, poorly fitted or top-dose-only effect, or another doubt; inactive means no such curve, though single readings can be large; an effect the other way counts as inactive or inconclusive. Unless noted, on the % scale 0 is the no-effect control and ±100 the full control effect; potency means the concentration at half of the fitted maximal effect.

SMILES	RORgamma inh	Gal4-VP16 FLuc	B2AR arrestin	NPSR antag
CCCOc1ccc(C(=O)Nc2cccnc2)cc1	28%[1.91 µM]	-7%	-2%	.
C[C@@H]1CN(C(=O)c2nc3ccc(Cl)cn3c2CN(C)CCc2cnn(C)c2)C[C@H](C)O1	-3%	-3%	0%	.
CN(C)S(=O)(=O)c1cccc(NC(=S)NN=C(Cc2ccccc2)Cc2ccccc2)c1	13µM*	?	1%	-12%
COc1ccc(Cl)cc1-c1n[nH]c(=S)n1Cc1ccccc1	5µM*	5µM*	0%	.
CCc1cc(C(=O)NCC(C)(C)N2CCOCC2)sc1C	.	.	0%	.
CCCC(=O)Nc1nnc(S(=O)(=O)N(CC)c2ccc(OC)cc2)s1	-17%	-6%	0%	.
CN(C)c1ccc(/C=C2\Oc3ccc(C#Cc4cccc(N)c4)cc3C2=O)cc1	.	.	0%	.
CCCCCN(C(=O)CCC(=O)OCCOc1cccc(C)c1)c1c(N)n(CCCC)c(=O)[nH]c1=O	.	.	0%	.
Nc1nc(-c2cc(O)ccc2[N+](=O)[O-])cc(-c2ccccc2)c1[N+](=O)[O-]	?	13µM*	0%	.
Cc1ccc(NCc2nnc(SCC(=O)NNC(=O)Cc3ccccc3)n2C)cc1	0%	-1%	4%	21%
CCOC(=O)N/N=C/c1cn(Cc2ccc(F)cc2)c2ccccc12	-8%	-4%	11%	-4%
O=C(/C=C/c1ccncc1)c1ccc2c(c1)OCCO2	4µM*	5µM*	-1%	-30%
O=C(NC(NNc1ccc([N+](=O)[O-])cc1)(C(F)(F)F)C(F)(F)F)c1ccccc1Cl	37%	7%	0%	-21%[46.1 µM]
COc1cc(NC(=O)c2ccccc2)cc(OC)c1	13%	-1%	1%	-13%[46.1 µM]
COC(=O)Cc1ccc(NC(=S)Nc2ccccn2)cc1	5µM*	?	-1%	6%
CC(C)Cn1c(N)c(C(=O)CSc2ncnc3sc4c(c23)CCCC4)c(=O)n(C)c1=O	-16%	-7%	-2%	-25%
Cc1ccc(N=Nc2c(O)n(CN3CCOCC3)c3ccccc23)cc1	23%	-8%	-1%	-10%[46.1 µM]
COc1ccc(-c2noc(CCCC(=O)O)n2)cc1	0.32µM*	0.35µM*	0%	-11%[46.1 µM]
C=C1CCN(C(Cc2ccccc2)C(=O)NC2CCN(Cc3ccccc3)CC2)S(=O)(=O)c2ccccc21 (centres undefined)	27%	3%	.	.
C=CCNC(=S)Nc1sc2c(c1C(=O)OCC)CC(C)(CC)OC2 (centres undefined)	2.8µM*	?	-1%	-20%
Fc1ccccc1/C=N/n1c(C2CCCCC2)n[nH]c1=S	11µM*	?	1%	.
CCCOc1ccc(-c2nnc(-c3cccs3)o2)cc1	5µM*	?	0%	-29%[46.1 µM]
Cn1c(SCC(=O)NNC(=O)c2ccccc2)nnc1C1CC1	-18%	-4%	0%	.
C/C(CC(=O)NC1CCCCC1)=N\NC(=O)c1ccc(Br)cc1	13µM*	11µM*	0%	.
Clc1cccc(Cl)c1CSc1nnc([C@@H]2CCCN2)o1	4%	-10%	-1%	1%[7.67 µM]
SMILES	RORgamma inh	Gal4-VP16 FLuc	B2AR arrestin	NPSR antag
Cc1ccc(-c2nc(CN(CC3CCC3)CC3CCCO3)c(C)o2)s1 (centres undefined)	11µM*	17%	-1%	37%
CC(C)COc1ccc(C(=O)OCCN2CCCCC2)cc1	19%	-11%	1%	.
O=C(CNC(=O)c1ccc(Br)cc1)c1ccccc1	13µM*	-29%	0%	.
O=C(C[C@H]1C/C=C\CC[C@@H](Cc2ccc(F)cc2)C(=O)OCCNC1=O)NCCO	.	.	0%	.
CS(=O)(=O)N1CCC(Oc2ccccc2C(=O)N2CCN(CC3CC3)CC2)CC1	20%	4%	0%	7%
C(=N\Nc1nc2ccccc2[nH]1)/c1cccs1	3.2µM*	4.5µM*	-1%	?
N#Cc1ccccc1NC(=S)NC(=O)c1cccnc1	.	.	0%	.
CCCCc1cc(=O)oc2cc(OC(C)C(=O)NCCN3CCOCC3)c(Cl)cc12 (centres undefined)	17%	1%	0%	.
CCc1cc(C(=O)c2ccc(OC)cc2)c(NC(=O)CN2CCCCC2)s1	7.1µM*	-24%	-1%	26%[7.67 µM]
CC(=O)Nc1sc2c(c1-c1nc3ccccc3s1)CCN(C(C)C)C2	8.9µM*	11µM*	-1%	36%
Cc1cc(C)c2sc(NNC(=O)C3COc4ccccc4O3)nc2c1 (centres undefined)	2.8µM*	18µM*	0%	-8%
Nc1nsc2ccccc12	14µM*	?	0%	-8%[46.1 µM]
COc1cc(/C=C(\C#N)c2ccccn2)ccc1OCC(=O)Nc1ccc(Br)cc1	0%	?	-1%	1%
CCN1C(=S)N[C@@H](c2cccc(F)c2)C(C(=O)OC)=C1C	5µM*	11µM*	0%	.
Cc1cc2nc(-c3ccccc3)cc(=O)n2[nH]1	13µM*	?	-1%	2%
COC(=O)[C@@]1(Cc2ccccc2)[C@H]2c3cc(C(=O)N4CCCC4)n(C)c3C[C@H]2CN1C(=O)c1ccccc1	28%	1%	.	.
CC(C)Cc1nnc(NC(=O)c2cc(-c3ccccc3)nc3ccccc23)s1	4.5µM*	?	0%	1%[46.1 µM]
C[C@@]12CC[C@@H]3c4ccc(O)cc4CC[C@H]3[C@H]1C[C@@H](O)[C@H]2O	-27%[16.9 µM]	-3%[17 µM]	.	.
CC1Cc2ccccc2N1C(=O)CN1CCC(n2nnc3cc(C(F)(F)F)ccc32)CC1 (centres undefined)	39%	4µM*	-1%	?

High-throughput results deposited in PubChem BioAssay by National Center for Advancing Translational Sciences (NCATS).
